Each structure is given as a SMILES string. Among all 310,000 compounds or so, about 14,000 (4.5%) showed an effect of 50% or more. Effects have a minus sign here. For the sample, strong results were picked, then their nearest neighbours and some compounds at random.
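Note: peak tail current of the secondary pulse compared with the same well before compound.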

Chain of human ether-à-go-go-related gene (hERG) potassium channel (Q12809 whole entry, looked up): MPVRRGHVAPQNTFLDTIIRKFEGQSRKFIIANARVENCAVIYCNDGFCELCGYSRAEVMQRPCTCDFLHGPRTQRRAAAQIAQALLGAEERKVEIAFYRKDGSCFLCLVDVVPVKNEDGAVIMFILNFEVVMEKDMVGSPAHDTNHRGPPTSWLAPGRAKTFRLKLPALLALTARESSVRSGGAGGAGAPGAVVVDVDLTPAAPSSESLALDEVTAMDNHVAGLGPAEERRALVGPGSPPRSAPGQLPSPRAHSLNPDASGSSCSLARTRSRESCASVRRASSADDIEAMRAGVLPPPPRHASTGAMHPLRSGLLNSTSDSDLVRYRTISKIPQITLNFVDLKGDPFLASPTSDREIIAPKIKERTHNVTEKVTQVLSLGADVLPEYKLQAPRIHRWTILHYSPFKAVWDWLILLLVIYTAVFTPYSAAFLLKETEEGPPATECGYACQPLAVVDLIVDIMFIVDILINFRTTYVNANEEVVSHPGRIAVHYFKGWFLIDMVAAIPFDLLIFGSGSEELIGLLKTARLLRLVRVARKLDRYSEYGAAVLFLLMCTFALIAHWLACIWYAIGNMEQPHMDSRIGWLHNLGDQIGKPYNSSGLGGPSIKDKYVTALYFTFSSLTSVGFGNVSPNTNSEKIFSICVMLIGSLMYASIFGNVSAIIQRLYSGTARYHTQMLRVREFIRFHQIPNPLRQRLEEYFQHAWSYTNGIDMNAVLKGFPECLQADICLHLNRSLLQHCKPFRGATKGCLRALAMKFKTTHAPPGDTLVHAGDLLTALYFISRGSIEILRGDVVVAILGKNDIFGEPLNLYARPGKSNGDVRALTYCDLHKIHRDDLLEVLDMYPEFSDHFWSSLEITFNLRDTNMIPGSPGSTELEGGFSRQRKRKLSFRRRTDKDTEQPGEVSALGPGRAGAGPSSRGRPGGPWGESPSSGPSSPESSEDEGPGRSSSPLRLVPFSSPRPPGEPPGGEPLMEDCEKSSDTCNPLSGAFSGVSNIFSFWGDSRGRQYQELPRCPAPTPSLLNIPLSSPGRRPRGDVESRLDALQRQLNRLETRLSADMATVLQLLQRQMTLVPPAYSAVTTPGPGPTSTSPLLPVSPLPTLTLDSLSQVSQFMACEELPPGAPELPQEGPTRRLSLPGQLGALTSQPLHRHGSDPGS

The assay has as its target human ether-à-go-go-related gene (hERG) potassium channel (human, UniProt Q12809). The experiment in a line: primary screen, population patch clamp on CHO cells stably expressing hERG; higher = less effect of the substance.
On to `Cc1ccccc1NC(=O)CSc1nc2ccccc2c(=O)n1C`, for which the “hERG current change (%, negative = inhibition) at 10uM” value is given as 1.39%. With `Nc1ccc2ncccc2c1N` the figure was 6.47%; with `CCn1cc(CN2CCC(n3nccc3NC(=O)CCCc3ccccc3)CC2)cn1`, -27.3%; with `CCN(CC)c1ncnc2sc(C(=O)N3CCN(c4ccc(OC)cc4)CC3)c(C)c12`, -41.5%.

As to `CC1CCN(CCCNC(=O)CCCNC(=O)Cn2cnc3sc4c(c3c2=O)CCCC4)CC1`, the “hERG current change (%, negative = inhibition) at 10uM” value turned out to be 12.3%. In the case of `COc1cccc(OCc2cc(C(=O)NC(C)c3cnn(C)c3C)no2)c1` (centres unmarked), the “hERG current change (%, negative = inhibition) at 10uM” value was found to be -2.65%. In the case of `CSc1nc(N)c(C(=O)Nc2ccc([N+](=O)[O-])cc2)s1` it was -12.3%; in that of `Cc1ccc(NC(=O)Nc2cccc3ccccc23)cc1`, 19.5%.

Consider `CCN1CCN(CCCNC(=O)c2cc3c(s2)-c2ccccc2OC3)CC1`, for which the “hERG current change (%, negative = inhibition) at 10uM” value is -66.7%. With `COc1ccc(CC2(CO)CCN(CC3=Cc4cc(Cl)ccc4OC3)CC2)cc1` the figure was -58.3%. Take `COc1ccc(O[C@H]2C=C[C@@H](c3ccccc3)O[C@@H]2CO/N=C/C[C@@H]2C=C[C@H](OC(C)=O)[C@@H](COC(C)=O)O2)cc1`: the “hERG current change (%, negative = inhibition) at 10uM” value is -9.17%. With `CN1CCC(=O)N([C@H](CN=[N+]=[N-])Cc2ccccc2)CC1` the figure was 17.9%; with `COc1cccc(CCN2C(=O)C(=O)N([C@@H](CNCc3ccccc3)Cc3ccccc3F)C[C@@H]2C(C)(C)C)c1`, -48.5%; with `O=C(COc1ccc(Cl)cc1)NCCNC(=O)c1cnccn1`, 5.3%. With `Cc1ccc(-c2nnc(SCC(N)=O)nc2-c2ccc(C)cc2)cc1` the figure was -24.2%; with `Cc1ccc(Cl)cc1NC(=O)CN1CCOCC1`, -0.857%; with `Cn1nccc1CNC(=O)c1ccnn1C`, 14.9%. Regarding `Cc1c(CC(=O)NCCCCCC(=O)O)c(=O)oc2cc3c(cc12)CCC(C)(C)O3`, the “hERG current change (%, negative = inhibition) at 10uM” value was 9.83%. In the case of `CC(C)(C)NC(=O)CSc1ncccc1-c1nc2ccccc2[nH]1` it was -4.73%; in that of `CCn1c(SCc2ccc([N+](=O)[O-])cc2)nnc1C(C)NC(=O)c1ccc(C)cc1` (centres unmarked), -33.6%. With `Cn1cc(S(=O)(=O)NCc2ccco2)c(=O)n(C)c1=O` the figure was 3.03%; with `COc1ccc(C(=O)c2ccc(N3CCOCC3)c([N+](=O)[O-])c2)cc1`, -43.7%. With `O=C(c1ccc(Cl)c(S(=O)(=O)N2CCCCC2)c1)N1CCCC1` the figure was -7.02%; with `O=C(C1CC1)N(CCN(Cc1ccccc1)C(=O)C1CC1)Cc1ccccc1`, -28.9%; with `CCOC(=O)C(=CNNc1cccc(Cl)c1)C(=O)OCC`, 15.5%. Take `COc1ccc(CNC(=O)C[C@H]2C(=O)N(Cc3ccccc3)C[C@@H]2Cc2ccccc2)cc1`: the “hERG current change (%, negative = inhibition) at 10uM” value was 2.76%. In the case of `COc1cccc(N2CCN(CC(=O)Nc3ccc(SC(F)F)cc3)CC2)c1` it was -65.5%.

For `Cc1cccc(NC(=O)Cc2c(F)cccc2Cl)n1`, the “hERG current change (%, negative = inhibition) at 10uM” value was 5.01%. Take `CCOC(=O)c1c(C)[nH]c(C(=O)N2CCc3cc(OC)c(OC)cc3C2)c1C`: the “hERG current change (%, negative = inhibition) at 10uM” value is recorded as -12.3%.

Take `Cc1ccc(-n2nnnc2SCC(=O)c2c(N)n(C3CC3)c(=O)[nH]c2=O)cc1C`: the “hERG current change (%, negative = inhibition) at 10uM” value is given as -10.6%. For `CCCCC(=O)Nc1ccc(NC(=O)c2ccco2)cn1`, the “hERG current change (%, negative = inhibition) at 10uM” value is listed as 10.1%.

Turning to `CSCCC(NC(=O)COc1ccccc1)C(=O)OCC(=O)c1cc2ccccc2o1` (centres unmarked), the “hERG current change (%, negative = inhibition) at 10uM” value was found to be 8.62%. With `Cc1cccc(Nc2nc(NCc3ccco3)nc(N)c2[N+](=O)[O-])c1` the figure was 10.6%; with `COc1ccc(NC(=O)C2CCN(S(=O)(=O)c3ccc4[nH]c(=O)oc4c3)CC2)c(OC)c1`, 3.47%. In the case of `CCc1ccc(-c2nn(-c3ccccc3C)cc2C(=O)N2CCN(C3CCS(=O)(=O)C3)CC2)cc1` (centres unmarked) it was -1.98%; in that of `COCC(C)NCc1cc(Br)ccc1OC.O=C(O)C(=O)O` (centres unmarked), 8.73%.

For the compound `N=c1c(C(=O)NCc2ccco2)cc2c(=O)n3ccccc3nc2n1CC1CCCO1` (centres unmarked), the “hERG current change (%, negative = inhibition) at 10uM” value is listed as -76%. With `Cl.O=C(c1ccco1)N1CCN(CCCCOc2ccc(F)cc2)CC1`, the “hERG current change (%, negative = inhibition) at 10uM” value is listed as -74.4%. In the case of `COc1ccc2cc(C(=O)C3CCCN(Cc4cnc(N5CCOCC5)s4)C3)ccc2c1` (centres unmarked) it was 14.6%; in that of `O=C(NC1CCCc2c1cnn2-c1ccccc1F)c1ccccn1` (centres unmarked), 5.09%; in that of `COc1ccc(OC)c(CN2CCCC(C(=O)N3CCCCC3)C2)c1.O=C(O)C(=O)O` (centres unmarked), -32.1%. With `CN(C)CCCOC(=O)c1sc2ccccc2c1Cl.Cl` the figure was -50.2%; with `Cc1ccc2[nH]c(=O)c(CN(Cc3ccco3)C(=O)CN3CCCC(C)C3)cc2c1` (centres unmarked), -57%; with `CCS(=O)(=O)N1CCN(C(=O)c2cccc3ccccc23)CC1`, 12.8%.

As for `COc1cc2[nH]c(=O)n(CCCC(=O)N3CC=C(c4ccccc4)CC3)c(=O)c2cc1OC`, the “hERG current change (%, negative = inhibition) at 10uM” value is recorded as -12.9%. With `CCOc1ccc(NCc2cccn2-c2nnc(N3CCC(C(=O)NCCCN4CCCCC4C)CC3)s2)cc1` (centres unmarked) the figure was -53.8%; with `CC1CC(C)CN(C(=O)c2ccncc2)C1` (centres unmarked), 10.1%; with `COc1cccc(S(=O)(=O)Nc2ccc(C(=O)NCc3ccco3)cc2)c1`, 3.01%. In the case of `CC(CCc1ccccc1)NC(=O)Cc1ccc(Br)cc1` (centres unmarked) it was 8.87%; in that of `O=C(NCCN1C(=O)S/C(=C\c2ccc(F)cc2)C1=O)C1CCN(S(=O)(=O)c2cccs2)CC1`, -7.1%; in that of `COc1ccc(N(C(=O)c2cccnc2)S(=O)(=O)c2ccc3c4c(cccc24)C(=O)N3C)cc1`, 17.7%.

With `O=c1c2ccccc2nc2c3ccccc3c(NCCO)nn12`, the “hERG current change (%, negative = inhibition) at 10uM” value is on record as -7.34%. On to `N=c1c2c(-c3ccccc3)c(-c3ccccc3)oc2ncn1CCN1CCOCC1`, for which the “hERG current change (%, negative = inhibition) at 10uM” value was -70.8%.

In the case of `COc1ccc(NC(=S)NCCc2c[nH]c3ccccc23)cc1`, the “hERG current change (%, negative = inhibition) at 10uM” value is -7.49%. With `CCCCC(=O)N1C/C=C\[C@H](c2ccc(OC)cc2)N(Cc2ccc(F)cc2)C(=O)[C@@H]1C` the figure was -68.6%. With `Cc1c(NC(=O)C2CC(c3c(F)cccc3Cl)=NO2)c(=O)n(-c2ccccc2)n1C` (centres unmarked), the “hERG current change (%, negative = inhibition) at 10uM” value turned out to be 14.7%. In the case of `CCCCn1c2ccc(F)cc2c2nnc(NN)nc21` it was -44.9%; in that of `COc1ccc(NC(=O)c2oc3ccccc3c2NC(=O)C(C)(C)C)cc1`, 11.3%; in that of `Nc1[nH]nc2c1NN(c1ccc(Cl)cc1Cl)N2`, 12.4%. In the case of `O=C(COc1ccc(Br)cc1)N/N=C1/SCC(=O)N1Cc1ccco1` it was -59.8%; in that of `O=C(CCl)Oc1ccc2occ(C(=O)c3cccs3)c2c1`, 0.872%; in that of `COc1cccc(NC(=O)c2ccc3c(c2)N(CC(=O)N2CCOCC2)C(=O)C(C)(C)O3)c1`, -5.35%. With `Cc1ccc(-c2cc(C(=O)O)c3cc(Br)ccc3n2)s1` the figure was 16.7%; with `O=C(CSc1nc2ccccc2c(=O)n1Cc1ccco1)N1CCN(c2ccccc2)CC1`, -74.9%. On to `Cc1cccc(C(=O)OCC(=O)c2ccc(CC(=O)N3CCOCC3)s2)c1C`, for which the “hERG current change (%, negative = inhibition) at 10uM” value is on record as -52.4%. With `Cc1cc(C)cc(NC(=S)N(CCCN2CCN(C)CC2)Cc2cccs2)c1` the figure was -63.3%; with `COC(=O)C1=C(C(=O)c2ccccc2)C(c2cccs2)n2nnnc2N1` (centres unmarked), 19.8%; with `CC(=O)N1CCc2cc(S(=O)(=O)NC(CC(C)C)C(=O)N3CCCC3)ccc21` (centres unmarked), -20.2%. With `COc1cccc(NC(=O)CSc2nc(=O)n(CCN(C)C)c3c2CCCC3)c1` the figure was -49.9%; with `CCOc1cc(/C=N\Nc2ncc(F)c(N3CCOCC3)n2)ccc1Oc1nc(Cl)ncc1F`, -51.8%; with `Cc1cc(C)nc(N(C#N)Cc2ccccc2Cl)n1`, 4.48%.

On to `O=C1c2ccccc2C(=O)N1CCCc1cn(C[C@H]2CC[C@@H]([C@@H]3CC[C@H](Cn4cc(CCCN5C(=O)c6ccccc6C5=O)nn4)O3)O2)nn1`, for which the “hERG current change (%, negative = inhibition) at 10uM” value was -23.8%. Regarding `COc1ccccc1OCC(=O)Nc1ccccc1C(=O)N1CCCCC1`, the “hERG current change (%, negative = inhibition) at 10uM” value came out at 11.6%. With `CS(=O)(=O)Nc1ccc(C2=NN(S(C)(=O)=O)C(c3cccs3)C2)cc1` (centres unmarked) the figure was -49%. With `CCOCCCNC(=O)CCc1nnc2n(CCC(C)C)c(=O)c3ccccc3n12` the figure was -22.5%; with `O=C1CC(c2ccccc2)CC(O)=C1C=NC1CCCCCC1` (centres unmarked), 6.58%; with `CC1CN(S(=O)(=O)c2ccc(C(=O)N3CCc4ccccc43)cc2)CC(C)O1` (centres unmarked), 15.9%.

`O=C(NCCc1ccc(Cl)cc1)C1CCN(S(=O)(=O)c2ccc(-n3cnnn3)cc2)CC1`: the “hERG current change (%, negative = inhibition) at 10uM” value is listed as -69%. With `COc1ccc2ccc(OCC(=O)N3c4ccccc4NC(=O)CC3C)cc2c1` (centres unmarked) the figure was -21.2%; with `CCCCN(C(=O)c1ccc2c(c1)S(=O)(=O)N=C1CCCCCN12)c1c(N)n(CCCC)c(=O)[nH]c1=O`, 8.23%; with `COc1ccc(S(=O)(=O)N2CCOCC2)cc1NC(=O)CCc1nc2ccccc2c(=O)[nH]1`, 21.5%. In the case of `CC(CN1CCC(n2nccc2NC(=O)CCCc2ccccc2)CC1)c1ccccc1` (centres unmarked) it was -51.9%; in that of `O=C(OCC(=O)N1CCCCCC1)c1ccc([N+](=O)[O-])cc1Cl`, 8.47%.

As for `CC1=C(C(=O)OC(C)C)C(c2ccncc2)n2ncnc2N1` (centres unmarked), the “hERG current change (%, negative = inhibition) at 10uM” value came to 0.568%. With `Nc1ccccc1C#Cc1ccc([N+](=O)[O-])cc1` the figure was 1.66%; with `COc1ccc(-c2nnc(N3CCCCC3)c3ccccc23)cc1`, -47.3%.

For the origin of these results see article PMC4336329 (PLoS ONE, 2015).
